Data taken from the supplement of paper PMC3334620.
The full ranking holds about 33,000 sequences; the median of “E-score (-0.5 to 0.5)” is about -0.012, and the highest 2% start at about 0.29. For the sample, the highest values were picked, then their nearest neighbours and some sequences at random.

target: T1, Ybr033w (UniProt P38073); test: PBM E-score (8-mer binding enrichment) (E-score (-0.5 to 0.5)); higher = stronger / more preferred TF binding; conditions: protein concentration: 200 nM; construct: GST-full length
T1 sequence: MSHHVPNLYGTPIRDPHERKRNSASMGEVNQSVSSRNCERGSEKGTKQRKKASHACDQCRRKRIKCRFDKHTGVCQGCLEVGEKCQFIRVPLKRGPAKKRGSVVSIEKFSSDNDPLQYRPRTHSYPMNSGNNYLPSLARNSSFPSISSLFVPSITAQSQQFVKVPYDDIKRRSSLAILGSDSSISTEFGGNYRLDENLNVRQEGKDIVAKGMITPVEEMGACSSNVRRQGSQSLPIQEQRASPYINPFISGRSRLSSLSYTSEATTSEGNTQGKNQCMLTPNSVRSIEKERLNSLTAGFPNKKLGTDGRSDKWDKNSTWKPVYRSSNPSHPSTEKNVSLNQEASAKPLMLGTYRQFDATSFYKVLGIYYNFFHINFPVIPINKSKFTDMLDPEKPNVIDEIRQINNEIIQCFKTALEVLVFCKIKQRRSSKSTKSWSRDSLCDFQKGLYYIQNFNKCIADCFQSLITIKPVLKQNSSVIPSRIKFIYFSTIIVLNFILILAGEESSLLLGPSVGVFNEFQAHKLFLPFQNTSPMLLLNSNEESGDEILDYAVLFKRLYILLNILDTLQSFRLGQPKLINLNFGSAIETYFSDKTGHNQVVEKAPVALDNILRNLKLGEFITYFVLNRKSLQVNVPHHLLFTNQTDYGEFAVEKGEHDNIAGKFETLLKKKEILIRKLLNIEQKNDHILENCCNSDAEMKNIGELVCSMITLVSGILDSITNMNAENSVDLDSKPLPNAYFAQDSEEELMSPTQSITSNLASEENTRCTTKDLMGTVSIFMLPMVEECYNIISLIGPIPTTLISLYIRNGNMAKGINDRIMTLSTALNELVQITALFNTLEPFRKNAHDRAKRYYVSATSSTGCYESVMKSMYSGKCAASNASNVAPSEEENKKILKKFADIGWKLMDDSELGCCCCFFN
Description: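 Universal 'all 10-mer' protein binding microarrays (Agilent AMADID 015681) probed with GST-tagged S. cerevisiae TFs (full-length or DBD) made by in vitro transcription/translation (PURExpress), about 100-200 nM. Bound TF was detected with fluorescent anti-GST. Each ungapped 8-mer (which stands for itself and its reverse complement) is scored by the PBM enrichment score (E-score), a modified Wilcoxon-Mann-Whitney statistic from -0.5 to +0.5, computed with the Universal PBM Analysis Suite. Scale: above 0.35 generally sequence-specific binding.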

Sequence	PBM E-score
AGTGAAGC	-0.0225
ATCTTTGG	0.0693
AACTTAAG	0.0775
AAGGGCAG	-0.151
ATATTTTA	0.3
GGAATAAA	0.296
ATAATCTA	0.294
TAGGAAAA	0.229
AACTTATG	0.223
CATATGCA	0.0648
ACTCCTCC	-0.182
ATAATCGG	0.162
ATCTACGC	0.0459
TATTGTGA	0.105
TGGAAACA	-0.0929
CCGGATAA	0.454
ATAATCAG	0.092
GAAAATGA	0.085
CCTTTTCC	-0.15
GCAAATAA	0.322
CAATATTG	0.199
GGAAAAGA	0.0452
CACTTGTC	-0.0719
AAGTCCAC	-0.0692
AACCAGCC	-0.0273

Sequence	PBM E-score
ATAGATAA	0.28
ACCTACCG	-0.0859
ATATTGAA	0.189
ATAAATGC	0.0963
ATATTCGG	0.0327
GTATCAGA	0.106
TAAATTAA	0.283
AGAACATA	0.192
AACAAGTC	0.0761
AGCAATGA	0.13
CCCGGGAC	-0.322
CAAACTGA	0.14
TCACTACA	0.243
AAACTTAA	0.259
GAATCGCC	-0.138
AATAGGAG	-0.253
CACAATCG	0.0764
CGAGGTAA	-0.0143
GACGAGTA	0.0188
AGGAATAT	0.353
AATTATTA	0.359
AGAAGACG	0.123
AATTACAA	0.107
AATATTAG	0.228
AACAATCG	0.0843

Sequence	PBM E-score
CAGTTATC	-0.0111
ACCCTTCA	-0.0354
GTAATCTA	0.207
GCAGCGTA	-0.106
ACTGGCCC	0.0468
AGATTTTA	0.109
GAATTAAA	0.149
CGGATATC	0.0386
CATTATCA	0.138
AACCCTAG	-0.0236
ATAATTAC	0.353
ACGGGAAT	0.0676
CTAAATTC	0.204
ACAGGTGA	0.0969
CAGTGAAA	0.126
ACGGGTAT	0.0865
CAGCCGTC	-0.0893
GAGAGCTC	-0.197
TGCATAAA	0.218
AGAGGAGG	-0.26
AATTAAGC	0.169
AATTACTC	0.328
ATTACTCC	0.23
CACCTTAC	-0.00385
AATATGAC	0.109

Sequence	PBM E-score
TCCGGAAA	0.298
GATTCTGC	0.0635
AGATTAAC	0.199
CATCTTCC	0.0897
GACTCCCA	-0.305
ATTGAAAC	0.164
GAATTATA	0.307
AAATTAAT	0.314
GCGATTAA	0.19
CCGGAAAG	-0.0245
ACCATGAC	-0.0754
ATTATTAA	0.316
GATAAAGA	0.154
CTCTGGCC	-0.15
AATTAAAA	0.112
CATCGTAC	0.0156
GTTATGGA	0.108
GTATTAAC	0.0593
AAATTTTC	0.258
CTGCACAG	-0.0409
CAATAAAA	0.225
ACTAGATC	-0.0476
ATAAATTA	0.375
AATTTTGT	0.215
CATTGATC	0.236

Sequence	PBM E-score
AGTATTAA	0.295
AAAAATTG	0.221
ATTAGATG	0.329
TATTCCGA	0.398
CCCCCCCC	-0.45
TCACTAGA	0.12
AACTAATT	0.293
AGTAGTTG	0.176
GCCATTTA	-0.0426
ATTAATGG	0.289
GAATATTC	0.344
ATTCAACG	0.114
CTGGGAAA	0.135
CGCGAGCA	-0.12
GTGGATTA	0.164
AGATACCT	-0.0724
TTCAAGAA	0.296
CATTTAAA	0.21
GAATTACC	0.139
GAAGATTA	0.366
ACCTATGC	-0.0454
ACAACCAT	0.297
CCTGCAAC	-0.034
GCGCGCGC	0.334
AAATGATC	0.328

Sequence	PBM E-score
TCTTATAA	0.0725
CCTCCAAG	-0.176
AAATAGAG	0.247
CTGACTCA	-0.0835
GATTAACC	0.195
AAATTGAT	0.336
AAAAAAAT	0.248
CGAAGAAC	0.145
ACTCCCCT	-0.002
AGGTCAGG	-0.233
AAAAGTTG	0.133
AGTTATGA	0.0811
GGCCTACC	-0.113
AGTTAATA	0.336
AGTATTTA	0.301
ATCTACTC	0.127
CACCTAGC	-0.236
ATTCCGGA	0.387
GATAAACC	0.236
TCGAACAA	0.138
AATAAAAA	0.252
GTATAAAC	0.158
ACATGATA	0.32
CGTCTTCC	-0.215
ACTTAATC	0.275

Sequence	PBM E-score
TTATTAAA	0.283
CCCAAGCA	-0.0848
TAGCGTGA	0.00864
TCTATTAA	0.292
ATTCGAAA	0.12
ATCTTGCG	0.0267
CAATAATC	0.171
GGACCACA	-0.00774
AGAGTAAG	0.126
GATTTTTA	0.209
ATTTCTTG	0.198
ACCTTGGC	-0.0759
AGTACAAT	0.302
GGAATTAC	0.291
CGAATAGA	-0.0851
AAAATATA	0.28
AAACGATA	0.213
CAACTATG	0.102
ATTGGTGC	0.0298
GGACCAGA	-0.0563
TGCTATAA	0.0493
ATAATCCG	0.383
